Source: PubChem (National Center for Advancing Translational Sciences (NCATS))
Rab9 prom act: qHTS Assay for Rab9 Promoter Activators; Huh7 Rab9 promoter-luciferase reporter, luminescence, 24 h; AID 485297, 2010; actives 2.8% (n = 320,000); Potency, µM (series often up to 9.22 µM), hits mostly activators; note: nearly all actives have a fitted effect of over 60% in size
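Rab9 promoter-driven luciferase in stably transfected Huh7 cells; 1500 cells/well rested 2 h, exposed to compound in DMSO for 24 h at 37 °C, 5% CO2. Luminescence read 10 min after adding luciferase reagent at ambient temperature.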
FLuc modulator: qHTS profiling assay for firefly luciferase inhibitor/activator using purifed enzyme and Km concentrations of substrates (counterscreen for miR-21 project) | purified FLuc, Km substrates, luminescence inhibition | Potency, µM (highest dose often 57.5 µM), usual class: inhibitors | actives 6.9% (n = 360,000) | AID 588342, 2011; note: nearly all actives have a fitted effect of over 55% in size
Target sequence (P08659 whole entry, looked up): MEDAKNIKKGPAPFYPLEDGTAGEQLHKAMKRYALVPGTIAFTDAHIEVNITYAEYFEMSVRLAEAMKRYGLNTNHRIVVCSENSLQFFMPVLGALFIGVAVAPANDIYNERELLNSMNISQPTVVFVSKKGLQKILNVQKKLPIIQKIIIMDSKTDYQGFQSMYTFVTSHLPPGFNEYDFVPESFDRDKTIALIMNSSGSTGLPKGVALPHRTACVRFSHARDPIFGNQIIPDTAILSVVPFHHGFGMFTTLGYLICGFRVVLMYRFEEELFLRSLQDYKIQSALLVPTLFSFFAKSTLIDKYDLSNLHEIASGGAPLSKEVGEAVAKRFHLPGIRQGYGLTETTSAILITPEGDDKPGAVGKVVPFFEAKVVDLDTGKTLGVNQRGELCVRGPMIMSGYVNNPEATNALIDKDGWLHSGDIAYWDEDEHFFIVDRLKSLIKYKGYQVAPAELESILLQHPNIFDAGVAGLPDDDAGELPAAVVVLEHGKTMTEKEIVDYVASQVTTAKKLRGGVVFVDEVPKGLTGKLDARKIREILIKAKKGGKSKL
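Purified P. pyralis luciferase (10nM final) with 10uM D-luciferin and 10uM ATP (Km levels) in 50mM Tris acetate pH 7.5, 10mM Mg acetate, 0.01% Tween-20, 0.05% BSA; qHTS 6-point titration, ~60 µM downward; luminescence read.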
SMN2 splice up: qHTS Assay for Enhancers of SMN2 Splice Variant Expression; Potency, µM (top dose mostly 46.1 µM), usual class: activators; actives 2.8% (n = 210,000); HEK293 SMN2-luciferase splicing reporter, luminescence, 30-36 h; note: nearly all actives have a fitted effect of over 55% in size
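HEK293 cells carry an SMN2 […]–luciferase reporter in which exon 7 inclusion puts luciferase in frame. Cells were plated 10-12 h before compound addition, then incubated 30-36 h at 37C. ONE-Glo luminescence was read; sodium butyrate at 4.5 mM final served as control.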
NPC1 prom act: qHTS Assay for NPC1 Promoter Activators; Huh7 NPC1 promoter luciferase reporter, 24 h; Potency, µM (doses to about 9.22 µM), most hits filed as activators; actives 2.4% (n = 320,000); AID 485313, 2010; note: nearly all actives have a fitted effect of over 60% in size
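Luciferase expression driven by the NPC1 promoter was measured in stably transfected Huh7 cells after a 24 h compound incubation, using a luciferase reagent and a luminescence read.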
ELG1 repair inh: qHTS screen for small molecules that inhibit ELG1-dependent DNA repair in human embryonic kidney (HEK293T) cells expressing luciferase-tagged ELG1; Potency, µM (top dose mostly 46.1 µM), usual class: inhibitors; HEK293T ELG1-luciferase reporter, luminescence, 16 h; DNA damage induced by 5-fluorouridine; actives 2.3% (n = 330,000); note: nearly all actives have a fitted effect of over 55% in size
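DMSO vehicle served as the neutral condition. Each well held 2,000 cells given 5-fluorouridine plus compound; after 16 hr at 37 °C/5% CO2, ONE-Glo was added and luciferase measured 30 min later.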
ELG1 genotoxic: qHTS screen for small molecules that induce genotoxicity in human embryonic kidney (HEK293T) cells expressing luciferase-tagged ELG1; AID 504466, 2011; Potency, µM (titrated, usually from 46 µM), most hits filed as activators; actives 1.3% (n = 330,000); HEK293T ELG1-luciferase reporter, luminescence, 16 h; note: nearly all actives have a fitted effect of over 60% in size
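Screening used a luciferase reporter fused to human ELG1 in HEK293T cells. Luminescence was read on a CCD plate imager after 16 hr exposure and 30 min ONE-Glo incubation.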
Hits are given with their value; . = inactive; ? = inconclusive; / = no result given; ! = a repeat was not active; [ ] = remark or other dose. An excerpt weighted towards active compounds, which were near 9.4% of everything screened. Calls come from the whole dose curve; as a rule, active = well fitted curve in the direction sought with a large enough effect; inconclusive = small, poorly fitted or top-dose-only effect, or another doubt; inactive = no such curve, though single readings can be large; an effect the other way counts as inactive or inconclusive.

SMILES | Rab9 prom act | FLuc modulator | SMN2 splice up | NPC1 prom act | ELG1 repair inh | ELG1 genotoxic
Cc1ccc(C)c(N2CCN(C(=O)CCS(=O)(=O)c3cc(Br)cc4c3N(C(=O)C3CC3)CC4)CC2)c1 | / | ? | . | / | / | /
COc1cc(/C=C2\SC(=S)N(C(C(=O)O)c3ccccc3)C2=O)ccc1O (centres undefined) | . | 19µM | / | . | . | .
CN(c1ccccc1)S(=O)(=O)c1cccc(C(=O)Nc2ccc3c(c2)CCC3)c1 | . | . | .[1.84 µM] | . | 15µM | .
CCOC(=O)c1c(Nc2ccc(C)c(C)c2)nnc(-c2ccccc2)c1-c1ccccc1 | / | . | . | / | / | /
Cc1cc(N2CCCC2)ccc1/C=C1\NC(=S)N(C)C1=O | 3.2µM | 13µM | / | ? | ? | .
O=C(NCCSc1ccccc1)c1ccccc1Cl | 3.2µM | 7.6µM | 11µM | 2.5µM | ? | 13µM
Cc1c(C(=O)Nc2cc(S(=O)(=O)N3CCOCC3)ccc2N2CCN(C)CC2)oc2ccccc12 | . | . | / | . | 16.4µM | .
CCOCCCNC(=O)c1cc(=O)n(Cc2cccc(C)c2)c2ccccc12 | . | . | . | . | 16µM | .
O=C(Nc1cnn(Cc2ccc(Cl)cc2Cl)c1)c1cc(-c2cccs2)on1 | . | . | . | . | . | .
Cn1c(=O)c2c(nc(Oc3ccccc3)n2C)n(C)c1=O | . | . | . | . | 16µM! | .
O=C(Nc1ccccc1)N1CCN(c2ccc(C(F)(F)F)cn2)CC1 | . | . | . | . | 20.6µM | .
COC(=O)[C@@H](NC(=O)O[C@H]1C(=O)c2cc(OC)ccc2O[C@@H]1c1ccc(OC)c(Br)c1)C(C)C | / | / | . | / | / | /
O=C(CSc1nnc(SCc2ccccc2)s1)N/N=C/C=C/c1ccccc1[N+](=O)[O-] | . | 23.9µM | . | . | . | .
COc1ccc(CCNC(=O)c2ccc(Cn3c(=O)c4ccccc4n(Cc4cccc(F)c4)c3=O)cc2)cc1OC | / | . | . | / | / | /
O=C(OCc1ccccc1)N1CCOCCOCCN(C(=O)OCc2ccccc2)CCOCCOCC1 | . | . | / | . | 10µM | .
c1ccc(CO[C@H]2NCCN2Cc2ccccc2)cc1 | / | / | .[9.22 µM] | / | / | /
Cc1ccc2c(c1)/C(=N/OC(=O)c1ccc(F)cc1)CCS2 | . | 6µM | . | . | . | .
O=C(Cn1ncc2c([nH]c3ccccc32)c1=O)NCc1cccc(Cl)c1 | / | . | / | / | / | /
CCn1cnc2cc(NC(=O)c3ccc(C)cc3)ccc21 | 4µM | 11µM | / | 2µM | ? | ?
Cc1c(Cl)cccc1NC(=O)Cn1c(=O)n(Cc2nc(-c3ccccc3)no2)c(=O)c2cc3c(cc21)OCO3 | / | . | / | / | / | /
CC(=O)OCC(=O)[C@@]1(O)CCC2C3CCC4=CC(=O)C=CC4(C)C3C(O)C[C@]21C (some centres undefined) | / | / | . | / | / | /
COc1cc(-c2nnc(SCC(=O)Nc3cccc(C#N)c3)o2)cc(OC)c1OC | / | . | / | / | / | /
O=C(/C=C/c1ccccc1)c1ccc(O)cc1 | / | / | . | / | / | /
CCSC1=N/C(=C\c2ccc(C(=O)O)cc2)C(=O)S1 | . | 9.5µM | . | . | . | .
CCOC(=O)c1ccc2nc(NC(=O)C(C)C)sc2c1 | 3.55µM | 9.53µM | 11.2µM | 1.12µM | ? | ?
SMILES | Rab9 prom act | FLuc modulator | SMN2 splice up | NPC1 prom act | ELG1 repair inh | ELG1 genotoxic
COc1cc(NC(=O)C(Cc2ccccc2)NS(=O)(=O)c2cccc3nsnc23)cc(OC)c1 (centres undefined) | / | . | . | / | / | /
Nc1c(-c2ccccc2)c(CSc2nc3ccccc3[nH]2)nn1-c1cccc(Cl)c1 | . | . | . | . | 2.9µM | .
S=C(NCCN1CCOCC1)Nc1ccc(-c2nc3ccccc3[nH]2)cc1 | ? | ? | . | . | . | .
COc1cc(C(=O)N/N=C/c2sc(N3CCOCC3)nc2-c2ccccc2)cc(OC)c1OC | . | . | . | . | 11.6µM | .
COc1cc(/C=N/N=C2/NC(=O)C(Cc3ccccc3)S2)ccc1O (centres undefined) | . | 2.4µM | . | . | ? | .
CN(C)c1nc(NCc2ccccc2)nc(N/N=C/c2ccccc2F)n1 | . | . | . | . | ? | .
O=C(Nc1nc(-c2cccs2)cs1)c1ccc(S(=O)(=O)N2CCCCC2)cc1 | . | . | . | . | ? | .
CC(=O)c1c(C)[nH]c(C(=O)OCC(=O)Nc2ccccc2Cl)c1C | . | . | / | . | 8.2µM | .
Cn1c(NC(=O)/C=C/c2ccccc2)cc(=O)n(C)c1=O | ? | 21µM | 7.9µM | . | ? | ?
Cc1cc2nc(-c3ccc(SCC(=O)Nc4ccc(S(=O)(=O)NC5CC5)cc4)nc3)[nH]c2cc1C | 1.4µM | 0.11µM | 3.5µM | 2.8µM | ? | ?
CCC(=O)Nc1ccc(C(=O)N/N=C/c2c(C)[nH]c3ccccc23)cc1 | . | 21.3µM | . | . | . | .
Cc1ccc2cccc(OCCCOc3ccccc3F)c2n1 | . | 19µM | / | . | . | .
COc1ccc(C(=O)Oc2ccc(C(c3c(C)[nH][nH]c3=O)c3c(C)[nH][nH]c3=O)cc2)cc1 | / | 16.9µM | . | / | / | /
Cc1ccc(C(=O)Nc2ccccc2C(=O)NC(C(=O)O)C(C)C)cc1 (centres undefined) | ? | 10.7µM | 12.6µM | ? | ? | ?
Cc1cccc(NC(=O)c2sc3nc(-c4ccccc4)cn3c2C)c1C | / | . | / | / | / | /
